Measured values as given in PubChem BioAssay.
Calls of active or inactive are those of the source. The rule behind the calls is not given here.

The compounds below were run against Pantothenate synthetase (Mycobacterium tuberculosis (strain ATCC 25618 / H37Rv)) (UniProt P9WIL5) (assay: Coupled enzyme confirmation of inhibitors against recombinant Mtb PanC (AID 375;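 note: 0% = full reaction with vehicle and 100% = no enzyme background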)). Details: coupled enzyme assay; at 10 µM, stronger effect = higher value.
Pantothenate synthetase (Mycobacterium tuberculosis (strain ATCC 25618 / H37Rv)), sequence (P9WIL5 whole entry, looked up): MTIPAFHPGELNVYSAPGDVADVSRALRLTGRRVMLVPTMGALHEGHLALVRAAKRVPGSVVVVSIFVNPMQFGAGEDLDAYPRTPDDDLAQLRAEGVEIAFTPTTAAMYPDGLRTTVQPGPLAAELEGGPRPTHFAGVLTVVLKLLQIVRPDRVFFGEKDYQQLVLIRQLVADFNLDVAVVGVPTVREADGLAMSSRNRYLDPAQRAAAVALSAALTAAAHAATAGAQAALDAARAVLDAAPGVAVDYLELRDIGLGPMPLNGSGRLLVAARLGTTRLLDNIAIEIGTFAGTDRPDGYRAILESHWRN

Compound | inhibition
O=C(Nc1nnc(N2CCCCCC2)s1)c1cc(-c2ccc(Br)cc2)on1 | 12% (inactive)
CCc1nnc2c3cnn(-c4ccccc4)c3ncn12 | 0% (inactive)
COc1ccccc1NC(=O)C(C)NS(=O)(=O)c1ccc(F)cc1 (stereo not given) | 0% (inactive)
Nc1nc(C(=O)N2CCOCC2)nn1S(=O)(=O)c1ccc(Cl)cc1 | 0% (inactive)
c1ccc(OCCOc2ncnc3sccc23)cc1 | 0% (inactive)
CCn1c2ccccc2c2cc(NC(=O)CSc3nnc(C4CC4)n3Cc3ccco3)ccc21 | 1% (inactive)
CC1CCCN(C(=O)c2cc(F)c(F)cc2Cl)C1 (stereo not given) | 0% (inactive)
O=C(CSc1ncccn1)NCc1ccccc1 | 0% (inactive)
CN1C(=O)CSc2ccc(NC(=O)N3CCN(c4ccccn4)CC3)cc21 | 8% (inactive)
CN(Cc1ccccc1)C(=O)c1ccccc1NC(=O)c1ccco1 | 0% (inactive)
O=C(O)c1[nH]nc2c1COc1ccccc1-2 | 6% (inactive)
CCCC(C)c1nnc(NC(=O)C2CCCO2)s1 (stereo not given) | 0% (inactive)
COc1ccc(-c2cc(C(F)(F)F)nc(SCC(=O)NCc3ccco3)n2)cc1OC | 3% (inactive)
Cc1cc(N2CCN(C)CC2)nc(N2CCOCC2)n1 | 0% (inactive)
COC(=O)[C@@H](NC(=O)NCc1ccccc1Cl)C(C)C | 0% (inactive)
CCOc1ccc2nc(SCC(=O)Nc3ncccn3)[nH]c2c1 | 0% (inactive)
CCOC(=O)C1CCCN(C(=O)c2ccc(CS(=O)(=O)Cc3ccccc3C)o2)C1 (stereo not given) | 3% (inactive)
COc1ccc(NC(=O)CSC2=C(C#N)C(c3ccco3)C3=C(CCCC3=O)N2)c(OC)c1 (stereo not given) | 16% (inactive)
Cc1ccc(-c2c3c(=O)n(C)c(=O)n(C)c3cn2CCCN2CCOCC2)cc1 | 9% (inactive)
Clc1ccc2c(c1)[C@H]1OCC[C@H]1[C@@H](c1ccco1)N2 | 3% (inactive)

Compound | inhibition
Cc1c[nH]c2cccc(OCC(O)CNC(C)(C)C)c12 (stereo not given) | 0% (inactive)
O=C(Cn1ncc2c(=O)oc3ccccc3c21)NCCCN1CCCC1=O | 0% (inactive)
CCOC(=O)CCCn1nc(C)n2c(cc3sccc32)c1=O | 5% (inactive)
O=C(OC1CCc2ccccc2C1=O)c1ccccc1O (stereo not given) | 0% (inactive)
Cc1cccc(NC(=O)c2ccc3ccccc3n2)n1 | 0% (inactive)
Cc1ccc2c(Cl)cc(Cl)c(OCc3c(C)noc3C)c2n1 | 0% (inactive)
Cn1c(-c2ccccc2)cnc1SCc1nc2ccccc2c(=O)[nH]1 | 7% (inactive)
O=C1c2ccccc2CN1CCNS(=O)(=O)c1ccc(Cl)cc1 | 9% (inactive)
CCOC(=O)N1CCN(C(=O)CSc2ncnc3ccccc23)CC1 | 0% (inactive)
COc1cc(NC2c3ccccc3C(=O)N2c2ccc(C)cn2)cc(OC)c1OC (stereo not given) | 0% (inactive)
CC1(C)Cc2noc(N)c2C(C)(C)N1OC(=O)c1cccs1 | 0% (inactive)
O=C(c1ccc(NS(=O)(=O)c2cccs2)cc1)N1CCCCC1 | 0% (inactive)
CCN(C(=O)c1ccnc(C(C)(C)C)c1)c1ccccc1 | 0% (inactive)
COc1cc2c(cc1OC)CN(C(=O)CSc1nnc3scc(-c4ccccc4)n13)CC2 | 0% (inactive)
O=C(NC1CCS(=O)(=O)C1)OC1CCCCC1 (stereo not given) | 0% (inactive)
CCCCCCC(C)n1[nH]c(=O)c2c(C)cc(=O)[nH]c21 (stereo not given) | 5% (inactive)
Cn1cnc2cc(NC(=O)c3ccc(Cl)cc3)ccc21 | 0% (inactive)
CC(=O)O[C@H]1C(=O)[C@]2(C)[C@H]([C@H](OC(=O)c3ccccc3)[C@]3(O)C[C@H](OC(=O)[C@H](O)[C@@H](NC(=O)c4ccccc4)c4ccccc4)C(C)=C1C3(C)C)[C@]1(OC(C)=O)CO[C@@H]1C[C@@H]2O | 9% (inactive)
Cc1ccc(-c2nn[nH]n2)cc1 | 0% (inactive)
CC1(C)CC(=O)C2=C(C1)N(Cc1ccco1)C(=O)C2(NC(=O)C1CCCCC1)C(F)(F)F (stereo not given) | 4% (inactive)
